Laboratory results as given in PubChem BioAssay (NCI).
About 83,000 compounds went through this panel and 20% of them were active in at least one assay; those are over-represented in the sample as a whole.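 Results are percent growth after 48 hours of single-concentration exposure. 100 means growth as in untreated cells, lower positive values show inhibition; negative values down to -100 show cell death.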 Unmarked numbers belong to inactive results. Activity calls are given as the source filed them. How the source made its calls: active means growth percent below 10; inactive means the rest.

Assays:
Experiment in all cases: NCI-60 one-dose screen, 48 h (100 = growth as untreated, 0 = no growth, -100 = all killed)
Settings in all cases: 10 µM unless noted
HCT-15 colon = system: HCT-15 colon
HT29 colon = system: HT29 colon
SNB-75 CNS = system: SNB-75 CNS
SNB-19 CNS = system: SNB-19 CNS
U251 CNS = system: U251 CNS
PC-3 prostate = system: PC-3 prostate
SK-MEL-5 melanoma = system: SK-MEL-5 melanoma
UACC-62 melanoma = system: UACC-62 melanoma
LOX IMVI melanoma = system: LOX IMVI melanoma
SK-MEL-28 melanoma = system: SK-MEL-28 melanoma
SK-MEL-2 melanoma = system: SK-MEL-2 melanoma
EKVX NSCLC = system: EKVX NSCLC
SN12C renal = system: SN12C renal
UO-31 renal = system: UO-31 renal
TK-10 renal = system: TK-10 renal
ACHN renal = system: ACHN renal
CAKI-1 renal = system: CAKI-1 renal
A498 renal = system: A498 renal
CCRF-CEM leukemia = system: CCRF-CEM leukemia
MOLT-4 leukemia = system: MOLT-4 leukemia

Compound | growth (HCT-15 colon) | growth (HT29 colon) | growth (SNB-75 CNS) | growth (SNB-19 CNS) [%] | growth (U251 CNS) | growth (PC-3 prostate) | growth (SK-MEL-5 melanoma) | growth (UACC-62 melanoma) | growth (LOX IMVI melanoma) | growth (SK-MEL-28 melanoma) | growth (SK-MEL-2 melanoma) | growth (EKVX NSCLC) | growth (SN12C renal) | growth (UO-31 renal) | growth (TK-10 renal) [%] | growth (ACHN renal) | growth (CAKI-1 renal) | growth (A498 renal) | growth (CCRF-CEM leukemia) | growth (MOLT-4 leukemia)
CC(C)(C)c1cc(C=O)cc(C(C)(C)C)c1O | 102% | 102% | 83.6% | 101 | 96.3% | 87.6% | 92% | 85.4% | 98.4% | 111% | 96.2% | 126% | 104% | 103% | 93.2 | 105% | 113% | 105% | 14.3% | 14.8%
Cc1ccc(-c2csc(NC(=O)CSc3nc(-c4ccccc4)cc(=O)[nH]3)n2)cc1 | 94.5% | 102% | 96.1% | 87.5 | 92.2% | 86.5% | 87.4% | 70% | 96.5% | 97.5% | 89.4% | 90.9% | 94.9% | 76% | 108 | 91.7% | 90.7% | 97.8% | 88.8% | 74.2%
N#C/C(=C\c1ccc([N+](=O)[O-])s1)c1nc2cc(Cl)ccc2s1 | -45.9% (active) | 33.7% | 49.7% | 12.8 | 1.57% (active) | -0.522% (active) | -94.4% (active) | 19.5% | -29.2% (active) | 21.1% | -19.6% (active) | 7.23% (active) | -27.5% (active) | -15.8% (active) | 34.8 | -46.6% (active) | 43.3% | 114% | 0.557% (active) | 8.53% (active)
CCOC(=O)c1cc(C#N)n2ccc3ccccc3c12 | 96.6% | 101% | 76.2% | 92.7 | 96.9% | 102% | 97.4% | 91.5% | 95.7% | 106% | 106% | 90.9% | 94.5% | 101% | 91.3 | 109% | 90.2% | 88% | 98.8% | 96.2%
CCOC(=O)c1cc(C(=O)c2cc(OC)cc(OC)c2)n2ccc3ccccc3c12 | 100% | 101% | -7.31% (active) | 55.2 | 81.8% | 99.4% | 100% | 91.1% | 88.9% | 107% | 102% | 94.8% | 81.2% | 95.3% | 99.8 | 84.2% | 84.5% | 89.3% | 102% | 104%
OCc1cnccc1NCCCOc1ccccc1 | 105% | 102% | 99.6% | 94.9 | 98.2% | 96% | 97.1% | 90.5% | 99.4% | 109% | 107% | 105% | 94.3% | 87.9% | 92.5 | 108% | 95.7% | 91.9% | 88.8% | 96.6%
CC(=O)O[C@@H]1C2CCC3C(CC[C@@]4(C)C3CC[C@@H]4C(C)N(C)C)[C@@]2(C)CC[C@@H]1NC(=O)C=C(C)C (some centres undefined) | -58.1% (active) | -39.5% (active) | 12% | 65.6 | 14.9% | 10.5% | -93.1% (active) | -49.9% (active) | -43.5% (active) | -91.7% (active) | 31.9% | 30.8% | 32.7% | 6.19% (active) | 47.2 | 25.4% | -6.25% (active) | 60.6% | -12% (active) | -50.6% (active)
N#C/C(=C\c1ccccn1)c1nc2cc(Cl)ccc2s1 | 63.5% | 86.4% | 8.52% (active) | 85.9 | 73.8% | 44.1% | 83.7% | 68.1% | 72.7% | 101% | 95.9% | 56% | 64.7% | 44.3% | 119 | 75.8% | 66.5% | 64.6% | 63.9% | 75.6%
OCc1cnccc1NCCCCOc1ccc(Oc2ccccc2)cc1 | 49.8% | 24.6% | 71.6% | 74.6 | 52.3% | 56% | 15.7% | 61.5% | 45.9% | 70.2% | 81.6% | 50.6% | 70.7% | 49.8% | 66.1 | 80.3% | 70.7% | 76.9% | 53.9% | 45.1%
O=[N+]([O-])c1ccc(N=Nc2cc(S(=O)(=O)O)c3cccc(S(=O)(=O)O)c3c2O)cc1 | 118% | 111% | 104% | 112 | 104% | 98.5% | 104% | 108% | 106% | 117% | 106% | 82.7% | 104% | 66.1% | 127 | 107% | 57.4% | 124% | 119% | 
COc1cc(/C=C\c2cc(OC)c(OC)c(OC)c2)cc(N)c1OC | 70% | 87% | 78.7% | 88.6 | 91.2% | 82.1% | 86.7% | 74.7% | 86.8% | 97.6% | 74.2% | 94.1% | 93.4% | 69% | 95.9 | 105% | 56.4% | 76.5% | 74% | 93.1%
CCOC(=O)c1cc(C(=O)c2ccc(OC)cc2)n2ccc(/C=C/c3cc[n+](CC(=O)c4ccc(OC)cc4)cc3)cc12 | 85.9% | 16.5% | 57.9% | 31.3 | 53.5% | 64.1% | 87.8% | 99.5% | 25.4% | 103% | 100% | 87.8% | 56.2% | 72.7% | 91.7 | 70.2% | 81.8% | 67.6% | -22.5% (active) | 49.8%
Cc1cc2c(c(C)c1Cl)C(=O)/C(=C/c1ccc(O)c(O)c1)O2 | 106% | 106% | 99% | 99.2 | 85.4% | 100% | 100% | 88.8% | 93.7% | 105% | 104% | 98.7% | 92.1% | 72.2% | 119 | 92.7% | 90.6% | 106% | 101% | 108%
COc1ccc(C(=O)C2C(C#N)C(C#N)C3C=Cc4ccccc4N32)cc1 (centres undefined) | 16.9% | 8.8% (active) | -21.3% (active) | 32.7 | 34.6% | 29.2% | 15.2% | 57.6% | 43.5% | 57.6% | 44.5% | 56.7% | 32.7% | 42% | 91.9 | 44% | 27.4% | -9.53% (active) | 16.2% | 37.5%
COCc1cnccc1NC1CCCCCC1 | 107% | 90.7% | 98.1% | 104 | 103% | 98.1% | 101% | 98.7% | 100% | 110% | 107% | 102% | 99.4% | 86.3% | 94.1 | 108% | 94.4% | 84.4% | 101% | 94.4%
